From PubChem BioAssay come the findings set out here.

Calls of active or inactive are those of the source.

The test system of assay [1] is Human papillomavirus type 1a protein E7 (residues 44-93). The experiment in a line: small molecules binding HPV E7 44-93 – biochemical, small-molecule microarray, residues 44-93, 635 nm fluorescence, primary screen (AID 1108).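 Also: E7 fragment applied at 1 µg/mL in TBST for 1 h at 4 C; score combines spot fluorescence with its signal to noise ratio.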 As to conditions: fluorescence 635 nm, higher = more signal.
Assay [2] is described as follows: hepatitis C replication reporter changes, two-sided – Huh7 cells, luciferase reporter, HCV replication inhibitor project, primary screen (AID 1109).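 Also: huh7 hepatoma cells harbouring a luciferase neomycin HCV replicon reporter; luciferase luminescence as measure of HCV replicon replication; test concentration not given here.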 The conditions noted are these: Huh7 HCV replicon luciferase reporter, 48 h; higher = more signal.
Assay [3] deals with Left-right determination factor 2 (Homo sapiens) (UniProt O00292). Nature of the assay: small molecules binding LEFTY2 protein – biochemical, small-molecule microarray, 635 nm fluorescence scan, primary screen (AID 1110). As to conditions: higher = more signal.
Assay [4] addresses Calmodulin-1 (Homo sapiens) (UniProt P0DP23). The experiment in a line: small molecules binding calmodulin-1 with EGTA – biochemical, small-molecule microarray, Cy5-labelled CALM1, profiling panel (AID 1111).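 Also: labelled calmodulin applied in Tris saline Tween buffer holding calcium plus EGTA and DTT.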 As to conditions: Cy5-CALM1 binding fluorescence, higher = more signal.
Assay [5] has the same target. Nature of the assay: small molecules binding Ca-loaded calmodulin-1 – biochemical, small-molecule microarray, Cy5-labelled CALM1, plus calcium, artefact control for SMM control-protein annotation, profiling panel (AID 1112).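 Also: score merges spot fluorescence with signal to noise from triplicate slides.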 As to conditions: Cy5-CALM1 binding fluorescence, higher = more signal.
Assay [6] can be described thus: probe aWnt5a binding to arrayed compounds – biochemical, biotinylated probe, 635/667 nm fluorescence, primary screen (AID 1113).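 Also: score merges 667 nm fluorescence intensity with signal-to-noise per printed feature.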 The conditions noted are these: small-molecule microarray, higher = more signal.
Assay [7] in a line: probe aShh binding to arrayed compounds – biochemical, biotinylated probe, 635/667 nm fluorescence, primary screen (AID 1114).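 Also: probe is biotin-labelled aShh protein from a stem cell growth factor screen; measures binding of labelled protein to compounds printed on the slide; score merges feature fluorescence at 667 nm with signal-to-noise.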 As to conditions: small-molecule microarray, higher = more signal.
Assay [8] in a line: probe aNog binding to arrayed compounds – biochemical, biotinylated probe, 635/667 nm fluorescence, primary screen (AID 1115).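 Also: probe is biotinylated aNog protein used at 0.15 µg/mL for 1 h at 4 C; z-score combines 667 nm fluorescence of each spot with its signal to noise.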 The conditions noted are these: small-molecule microarray, higher = more signal.
In assay [9] the target is Torsin-1A-interacting protein 1 (Homo sapiens) (UniProt Q5JTV8). Nature of the assay: compound microarray binding of lysate hLAP1 – cell lysate, small-molecule microarray, COS7 lysate, 635/667 nm fluorescence, primary screen (AID 1116). The conditions noted are these: 635 nm fluorescence, higher = more signal.
The target in assay [10] is Alpha-bungarotoxin (Bungarus multicinctus) (UniProt P60615). Nature of the assay: compounds binding labelled alpha-BTX control protein – biochemical, small-molecule microarray, Alexa647 label, 635/667 nm fluorescence, artefact control for SMM control protein annotation, profiling panel (AID 1117). As to conditions: alpha-BTX-A647 binding fluorescence, higher = more signal.

A further assay addresses Albumin (Bos taurus) (UniProt P02769). Nature of the assay: compounds binding labelled BSA control protein – biochemical, small-molecule microarray, Alexa647 label, 635/667 nm fluorescence, artefact control for SMM control protein annotation, profiling panel (AID 1118).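 Also: score merges 667 nm emission intensity and signal-to-noise per printed compound spot.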 The conditions noted are these: BSA-A647 binding, fluorescence 635 nm, higher = more signal.
A short description of assay [11]: probe aXIP binding to arrayed compounds – biochemical, NeuroSMM set, 635/667 nm fluorescence, primary screen (AID 1119).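 Also: probe is the protein aXip251-270 applied at 1 µg/mL to compound-printed slides; binding of probe to printed compounds measured as 667 nm fluorescence plus signal to noise.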 The conditions noted are these: small-molecule microarray, higher = more signal, called active from +8 up or from −8 down.
Assay [12] can be described thus: probe aNOTCH3 binding on compound microarray – biochemical, small-molecule microarray, 635/667 nm fluorescence, primary screen (AID 1120).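 Also: probe is a biotin-tagged antibody raised against NOTCH3 rather than NOTCH3 protein; score merges spot fluorescence near 667 nm with spot signal to noise.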 The conditions noted are these: higher = more signal.
Assay [13] can be described thus: probe aNOTCH2 binding on compound microarray – biochemical, small-molecule microarray, 635/667 nm fluorescence, primary screen (AID 1121).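 Also: score merges feature fluorescence read at 667 nm with its signal to noise.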 The conditions noted are these: higher = more signal.
The target of assay [14] is Carbonic anhydrase 2 (Homo sapiens) (UniProt P00918). Nature of the assay: compounds binding carbonic anhydrase 2 – biochemical, small-molecule microarray, Alexa647-labelled CAII, profiling panel (AID 1122). As to conditions: CAII-A647 binding fluorescence, higher = more signal.
Assay [15] in a line: COS7 lysate on small-molecule microarray, probe aHis, 635 nm (AID 1123).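 Also: z-score combines 667nm fluorescence intensity with signal-to-noise per printed compound spot.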 As to conditions: COS7 cell lysate, fluorescence, higher = more signal.
Assay [16] is described as follows: probe aLAP1 signal on lysate-treated microarray – cell lysate, small-molecule microarray, COS7 lysate, primary screen (AID 1124).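 Also: lysate comes from COS7 cells expressing LAP1 and is applied at 0.3 µg/mL; score merges spot fluorescence near 667 nm with signal-to-noise over triplicate slides.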 As to conditions: probe aLAP1, fluorescence, higher = more signal.
Another assay concerns Sam68 (KHDRBS1). The experiment in a line: compounds binding KHDRBS1 protein – biochemical, small-molecule microarray, 635 nm fluorescence, primary screen (AID 1125).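 Also: score merges 667 nm channel intensity with signal to noise over triplicate slides.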 The conditions noted are these: higher = more signal.
In assay [17] the test system is Chordin-like protein 2 (CHRDL2). The experiment in a line: compounds binding chordin-like 2 – biochemical, small-molecule microarray, 635 nm fluorescence, primary screen (AID 1126).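 Also: printed compound slides probed with Chrdl2 protein at 4 µg/mL for 1 h at 4 C; score merges 667 nm emission intensity with signal to noise over three replicate slides.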 The conditions noted are these: fluorescence 635 nm, higher = more signal.
Assay [18] deals with Concanavalin-A (Canavalia ensiformis) (UniProt P02866). Nature of the assay: compounds binding concanavalin A lectin – biochemical, small-molecule microarray, Alexa647 label, 635 nm, artefact control for SMM control protein annotation, primary screen (AID 1127).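 Also: z combines 667 nm emission intensity with signal-to-noise across three replicate slides.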 The conditions noted are these: ConA-A647 binding fluorescence, higher = more signal.
Concanavalin-A (Canavalia ensiformis), sequence (P02866 whole entry, looked up): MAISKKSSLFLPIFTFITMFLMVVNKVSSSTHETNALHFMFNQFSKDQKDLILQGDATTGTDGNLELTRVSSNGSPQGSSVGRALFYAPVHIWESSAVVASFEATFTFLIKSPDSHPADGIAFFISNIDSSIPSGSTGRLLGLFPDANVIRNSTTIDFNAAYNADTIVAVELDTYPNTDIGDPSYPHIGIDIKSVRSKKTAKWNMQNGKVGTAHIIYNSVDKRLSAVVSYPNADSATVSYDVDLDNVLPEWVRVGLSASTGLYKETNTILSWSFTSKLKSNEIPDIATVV

Alpha-bungarotoxin (Bungarus multicinctus), sequence (P60615 whole entry, looked up): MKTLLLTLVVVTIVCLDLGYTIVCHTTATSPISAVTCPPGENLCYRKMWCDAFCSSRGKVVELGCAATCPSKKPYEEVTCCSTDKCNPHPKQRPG
Torsin-1A-interacting protein 1 (Homo sapiens), sequence (Q5JTV8 whole entry, looked up): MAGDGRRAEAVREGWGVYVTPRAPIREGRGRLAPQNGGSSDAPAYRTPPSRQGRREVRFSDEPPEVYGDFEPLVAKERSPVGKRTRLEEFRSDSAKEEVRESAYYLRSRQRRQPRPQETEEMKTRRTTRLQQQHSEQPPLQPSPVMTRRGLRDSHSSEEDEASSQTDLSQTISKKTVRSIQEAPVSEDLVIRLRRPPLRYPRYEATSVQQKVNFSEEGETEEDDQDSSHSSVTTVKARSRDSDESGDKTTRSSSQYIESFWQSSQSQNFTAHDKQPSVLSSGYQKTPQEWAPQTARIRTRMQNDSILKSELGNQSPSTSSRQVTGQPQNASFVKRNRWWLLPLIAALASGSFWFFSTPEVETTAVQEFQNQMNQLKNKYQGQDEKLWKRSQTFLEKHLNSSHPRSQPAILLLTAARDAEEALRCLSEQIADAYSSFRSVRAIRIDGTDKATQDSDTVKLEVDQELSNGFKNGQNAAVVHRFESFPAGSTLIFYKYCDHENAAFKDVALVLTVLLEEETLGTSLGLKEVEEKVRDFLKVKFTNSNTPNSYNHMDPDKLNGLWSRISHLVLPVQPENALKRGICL
Left-right determination factor 2 (Homo sapiens), sequence (O00292 whole entry, looked up): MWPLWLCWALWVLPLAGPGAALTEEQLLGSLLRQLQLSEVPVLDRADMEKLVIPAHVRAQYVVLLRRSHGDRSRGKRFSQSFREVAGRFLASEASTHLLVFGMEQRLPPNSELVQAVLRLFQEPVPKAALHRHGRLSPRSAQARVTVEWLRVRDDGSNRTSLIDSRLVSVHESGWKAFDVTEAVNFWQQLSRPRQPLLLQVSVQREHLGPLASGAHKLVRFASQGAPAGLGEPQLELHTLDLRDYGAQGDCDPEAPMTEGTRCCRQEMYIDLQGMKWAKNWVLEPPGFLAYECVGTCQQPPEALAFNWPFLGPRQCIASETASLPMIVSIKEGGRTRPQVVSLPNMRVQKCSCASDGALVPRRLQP
Albumin (Bos taurus), sequence (P02769 whole entry, looked up): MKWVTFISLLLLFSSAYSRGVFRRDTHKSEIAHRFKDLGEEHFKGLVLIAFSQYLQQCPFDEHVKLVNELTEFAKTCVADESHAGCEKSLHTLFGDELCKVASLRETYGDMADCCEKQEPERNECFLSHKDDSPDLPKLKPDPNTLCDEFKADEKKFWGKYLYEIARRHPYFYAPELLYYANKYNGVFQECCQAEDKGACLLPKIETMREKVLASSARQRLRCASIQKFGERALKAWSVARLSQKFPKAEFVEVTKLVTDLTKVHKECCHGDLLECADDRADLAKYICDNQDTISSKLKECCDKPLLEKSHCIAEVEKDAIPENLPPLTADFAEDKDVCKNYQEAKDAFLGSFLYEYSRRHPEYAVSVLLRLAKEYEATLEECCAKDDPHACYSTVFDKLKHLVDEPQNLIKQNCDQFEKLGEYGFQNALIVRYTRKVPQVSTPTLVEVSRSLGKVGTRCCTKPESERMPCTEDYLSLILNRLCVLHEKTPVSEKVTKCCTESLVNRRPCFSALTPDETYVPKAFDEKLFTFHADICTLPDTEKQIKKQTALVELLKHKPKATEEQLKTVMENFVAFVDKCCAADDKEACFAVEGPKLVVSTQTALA

With `CCCNC(=O)[C@@]1(c2ccc([N+](=O)[O-])cc2)CC(=O)N(C2CCCCC2)[C@@H]1c1ccc(CO)cc1I`, the composite z-score in assay [1] was 0.198; in assay [3], -0.101; in assay [4], 0.647; in assay [5] it was 0.587; in [6], 0.108; in assay [7] it was 0.166. The composite z-score was 1.44 in [8]; 1.33 in assay [9]; 1.6 in assay [10]; 0.529 with Albumin (Bos taurus); -0.0328 in [12]; -0.0635 in assay [13]. For the same compound, the composite z-score in assay [14] is 0.71; in [15] it was 1.73; in assay [16], 0.521; with Sam68 (KHDRBS1), 1.25; in [17] it was -0.0452; in assay [18] it was 1.07. For the same compound, the z-score in assay [2] was -2.64. In [11], the composite Z-score is 0.116 (inactive).

In the case of `C[C@@H]1ON(c2ccc(C(=O)OC(C)(C)C)cc2)[C@H](c2ccc(Br)cc2)[C@H]1C(=O)N1C(=O)OC[C@H]1Cc1ccccc1`, the composite z-score is 1.38 in assay [1]; 0.498 in [3]; 0.79 in assay [4]; -0.115 in assay [5]; -0.0643 in assay [6]; -0.138 in assay [7]. Moreover, the composite z-score in assay [8] is 0.25; in [9], 0.323; in [10], 0.544; in the assay with Albumin (Bos taurus), 0.778; in assay [12], 0.0773; in [13] it was -0.0984. Besides, the composite z-score is 0.235 in assay [14]; 1.86 in assay [15]; 0.0865 in assay [16]; 1.28 in the assay with Sam68 (KHDRBS1); 0.491 in assay [17]; 1.08 in assay [18]. The same compound displayed a z-score in assay [2] of 1.05. In addition, the composite Z-score in [11] was -0.359 (inactive).

For the compound `CCCCN1CC=CC23O[C@@H]4C=CCOC(=O)[C@@H]4[C@H]2C(=O)N(CCCO)[C@@H]3C1=O` (stereo not given in full), the composite z-score in assay [1] was 0.409; in [3], -0.997; in assay [4], -0.125; in assay [5] it was 0.423; in [6] it was -0.202; in assay [7] it was -0.138. The composite z-score in [8] was -0.168; in [9], -0.363; in [10], -1.34; with Albumin (Bos taurus), 0.335; in assay [12], -0.321; in assay [13], -0.179. Besides, the composite z-score is 0.868 in [14]; 0.726 in assay [15]; 0.95 in assay [16]; 0.237 in the assay on Sam68 (KHDRBS1); -0.565 in assay [17]; -0.926 in assay [18]. Further, the z-score in assay [2] is -0.352. Also, the composite Z-score in assay [11] was 0.064 (inactive).

In the case of `C=C(/C(=C/C[C@@H](OC(=O)c1ccncc1)c1ccc(OCCO)cc1)c1cc(C(=O)OC)ccc1OC)C(C)C`, the composite z-score is 1.38 in assay [1]; -0.0398 in [3]; 0.356 in [4]; -0.252 in assay [5]; -0.0721 in assay [6]; -0.138 in assay [7]. Besides, the composite z-score in [8] is -0.45; in [9], 0.637; in [10], 0.249; with Albumin (Bos taurus), 0.277; in [12], 0.157; in [13] it was -0.124. The composite z-score in [14] is 0.269; in assay [15], 1.06; in assay [16], -0.017; with Sam68 (KHDRBS1), 1.14; in assay [17], -0.0737; in assay [18], 0.695. The compound further registered a z-score in [2] of -1.88. Also, the composite Z-score in assay [11] is 0.443 (inactive).

`[N-]=[N+]=Nc1ccccc1[C@H]1OC(c2ccc(OCCCO)cc2)=N[C@@]1(CCS(=O)(=O)c1ccccc1)C(=O)N1CCCCC1`: the composite z-score in [1] was 1.44; in assay [3], -0.149; in assay [4], 1.48; in [5] it was 0.956; in assay [6], -0.0165; in [7] it was 0.184. The composite z-score was 0.0127 in [8]; 1.27 in [9]; 2.21 in [10]; 0.949 with Albumin (Bos taurus); 0.355 in assay [12]; -0.0439 in assay [13]. Further, the composite z-score in assay [14] was 0.647; in [15], 2.65; in assay [16], 0.0866; in the assay with Sam68 (KHDRBS1) it was 1.3; in assay [17], -0.106; in [18], 1.19. In assay [2], the z-score is -1.05. The composite Z-score in [11] was -0.311 (inactive).
